Data published in PubChem BioAssay.
The source made the active and inactive calls.

Legend:
[1] = binders of probe aFSTL3 on microarray, primary screen, stem cell growth factor project, biochemical, small-molecule microarray, fluorescence 635/667 (AID 1064); conditions: higher = more signal;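 note: measures binding of the biotinylated anti-FSTL3 antibody to printed compounds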
[2] = binders from COS7 lysate, DM2A8 probe, primary screen, torsin A project, cell lysate, small-molecule microarray, fluorescence 635/667 (AID 1065); conditions: higher = more signal, COS7 lysate expressing mutant human TOR1A
[3] = binders of probe aFGF2 on microarray, primary screen, stem cell growth factor project, biochemical, small-molecule microarray, fluorescence 635/667 (AID 1067); conditions: higher = more signal;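 note: measures binding of biotinylated aFGF2 protein to printed compounds on slides; z-score merges feature fluorescence and signal-to-noise across triplicate slides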
[4] = binders of probe aFGF10 on microarray, primary screen, stem cell growth factor project, biochemical, small-molecule microarray, fluorescence 635/667 (AID 1071); conditions: higher = more signal;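 note: score merges 667 nm spot intensity and signal to noise from triplicate slides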
[5] = molecular target: Neurogenic locus notch homolog protein 2 (Homo sapiens) (UniProt Q04721); test: Notch2 binders on small-molecule microarrays, primary screen, biochemical, small-molecule microarray, 635 nm fluorescence, stem cell growth factors (AID 1073); conditions: Notch2 binding, higher = more signal
[6] = molecular target: Pro-neuregulin-1, membrane-bound isoform (Homo sapiens) (UniProt Q02297); test: NRG1 binders on small-molecule microarrays, primary screen, psychiatric disease protein project, biochemical, small-molecule microarray, fluorescence 635/667 (AID 1075); conditions: NRG1 binding, 635 nm fluorescence, higher = more signal;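 note: score combines 667 nm spot fluorescence with signal to noise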
Sequence of Pro-neuregulin-1, membrane-bound isoform (Homo sapiens) (Q02297 whole entry, looked up, the tested form may be a part, canonical isoform): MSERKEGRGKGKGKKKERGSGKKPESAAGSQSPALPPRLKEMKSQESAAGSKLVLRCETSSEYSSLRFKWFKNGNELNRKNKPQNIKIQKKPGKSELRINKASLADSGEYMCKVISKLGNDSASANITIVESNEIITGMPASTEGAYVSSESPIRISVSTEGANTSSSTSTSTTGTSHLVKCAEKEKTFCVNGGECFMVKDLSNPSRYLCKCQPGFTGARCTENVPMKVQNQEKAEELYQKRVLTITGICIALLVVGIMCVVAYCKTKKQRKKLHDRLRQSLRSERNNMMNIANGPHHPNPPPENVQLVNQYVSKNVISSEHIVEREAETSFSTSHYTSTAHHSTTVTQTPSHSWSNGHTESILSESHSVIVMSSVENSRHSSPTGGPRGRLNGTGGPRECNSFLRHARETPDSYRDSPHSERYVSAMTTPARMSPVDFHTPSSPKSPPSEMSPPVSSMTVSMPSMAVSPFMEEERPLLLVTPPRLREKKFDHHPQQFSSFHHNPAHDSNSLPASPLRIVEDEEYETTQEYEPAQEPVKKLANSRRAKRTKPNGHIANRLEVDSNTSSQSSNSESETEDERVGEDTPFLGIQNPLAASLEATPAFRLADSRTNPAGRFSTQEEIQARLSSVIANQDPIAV

[7] = tested on: Neuregulin-1 EGF-like domain; test: binders of neuregulin-1 EGF-like domain, primary screen, biochemical, small-molecule microarray, 635 nm fluorescence (AID 1081); conditions: small-molecule microarray binding, higher = more signal;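 note: binding of the protein to compounds printed on small-molecule microarray slides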
[8] = FRG1 promoter luciferase signal modulators, primary screen, FRG1 inhibition for FSHD, cell-based, C2C12 myotubes, firefly/Renilla luciferase, luminescence (AID 1084); conditions: higher = more signal, called active from +8 up or from −8 down
[9] = binders of probe aFST on microarray, primary screen, stem cell growth factor project, biochemical, small-molecule microarray, fluorescence 635/667 (AID 1086); conditions: higher = more signal;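 note: score merges 667 nm fluorescence with signal-to-noise of each printed compound spot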
[10] = binders of probe aHhip on microarray, primary screen, stem cell growth factor project, biochemical, small-molecule microarray, fluorescence 635/667 (AID 1087); conditions: higher = more signal;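 note: score merges spot fluorescence at 667nm with spot signal to noise ratio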
[11] = tested on: PRMT1 (protein arginine N-methyltransferase 1); test: PRMT1 binders on small-molecule microarrays, primary screen, biochemical, small-molecule microarray, 635 nm fluorescence (AID 1088); conditions: small-molecule microarray binding, higher = more signal;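 note: binding of Prmt1 protein to compounds spotted on small-molecule microarray slides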
[12] = yeast growth modulation, basal conditions, primary screen, YJM789 clinical isolate, OD600, 24 h (AID 1089);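 note: growth of clinical yeast isolate S. cerevisiae YJM 789 seeded 1000 cells per well; test concentration not given here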; conditions: S. cerevisiae YJM789 growth, higher = more signal, called active from +8 up or from −8 down
[13] = fission yeast growth modulation, primary screen, strain 972, OD600, 24 h, no modulator (AID 1090);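 note: basal condition with compound alone and no growth modifier present; test concentration not given here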; conditions: S. pombe 972 growth, higher = more signal, called active from +8 up or from −8 down
[14] = S. cerevisiae growth modulation with rapamycin, primary screen, strain BY4716, OD600, 96 h (AID 1091); conditions: higher = more signal, called active from +8 up or from −8 down; note: test concentration not given here
[15] = molecular target: Torsin-1A-interacting protein 2 (Homo sapiens) (UniProt Q8NFQ8); test: LULL1 binders on small-molecule microarray, primary screen, cell lysate, human LULL1 lysate, 635/667 nm fluorescence (AID 1092); conditions: hLULL1 lysate binding, 635 nm fluorescence, higher = more signal;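 note: probe is lysate of COS7 cells overexpressing human LULL1; score merges per-feature 667 nm fluorescence with signal-to-noise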
Sequence of Torsin-1A-interacting protein 2 (Homo sapiens) (Q8NFQ8 whole entry, looked up): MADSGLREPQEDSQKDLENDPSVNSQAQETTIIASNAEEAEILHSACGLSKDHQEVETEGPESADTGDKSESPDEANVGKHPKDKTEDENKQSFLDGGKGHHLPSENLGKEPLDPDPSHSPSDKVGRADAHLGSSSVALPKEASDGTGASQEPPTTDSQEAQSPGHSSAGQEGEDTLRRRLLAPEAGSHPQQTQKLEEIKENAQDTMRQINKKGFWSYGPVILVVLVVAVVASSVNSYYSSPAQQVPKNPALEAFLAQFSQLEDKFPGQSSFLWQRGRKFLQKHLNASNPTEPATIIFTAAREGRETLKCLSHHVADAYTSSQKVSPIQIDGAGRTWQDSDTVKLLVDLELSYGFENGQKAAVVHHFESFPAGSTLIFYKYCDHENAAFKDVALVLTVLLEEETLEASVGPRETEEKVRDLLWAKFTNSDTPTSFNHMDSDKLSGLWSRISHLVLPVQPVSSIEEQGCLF

[16] = E. coli growth modulation, two-sided OD650, primary screen, E. coli filamentation project, strain DRC41, 24 h (AID 1093); conditions: OD650, 24 h, higher = more signal, called active from +8 up or from −8 down;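 note: MC1000 strain lacking acrAB efflux and sulA so SOS filamentation is blocked; test concentration not given here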
[17] = small-molecule microarray binders of probe aLefty2, primary screen, biochemical, biotinylated probe, 635/667 nm fluorescence (AID 1094); conditions: higher = more signal;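 note: score merges spot fluorescence near 667 nm with spot signal-to-noise ratio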
[18] = tested on: Noggin (protein binding on small-molecule microarray); test: Noggin binders on small-molecule microarray, primary screen, biochemical, 635/667 nm fluorescence (AID 1095); conditions: 635 nm fluorescence, higher = more signal;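 note: score merges 667 nm feature fluorescence with signal to noise over triplicate slides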
[19] = molecular target: Neurogenic locus notch homolog protein 3 (Homo sapiens) (UniProt Q9UM47); test: NOTCH3 binders on small-molecule microarray, primary screen, biochemical, 635/667 nm fluorescence (AID 1096); conditions: NOTCH3 binding, 635 nm fluorescence, higher = more signal
Sequence of Neurogenic locus notch homolog protein 3 (Homo sapiens) (Q9UM47 whole entry, looked up): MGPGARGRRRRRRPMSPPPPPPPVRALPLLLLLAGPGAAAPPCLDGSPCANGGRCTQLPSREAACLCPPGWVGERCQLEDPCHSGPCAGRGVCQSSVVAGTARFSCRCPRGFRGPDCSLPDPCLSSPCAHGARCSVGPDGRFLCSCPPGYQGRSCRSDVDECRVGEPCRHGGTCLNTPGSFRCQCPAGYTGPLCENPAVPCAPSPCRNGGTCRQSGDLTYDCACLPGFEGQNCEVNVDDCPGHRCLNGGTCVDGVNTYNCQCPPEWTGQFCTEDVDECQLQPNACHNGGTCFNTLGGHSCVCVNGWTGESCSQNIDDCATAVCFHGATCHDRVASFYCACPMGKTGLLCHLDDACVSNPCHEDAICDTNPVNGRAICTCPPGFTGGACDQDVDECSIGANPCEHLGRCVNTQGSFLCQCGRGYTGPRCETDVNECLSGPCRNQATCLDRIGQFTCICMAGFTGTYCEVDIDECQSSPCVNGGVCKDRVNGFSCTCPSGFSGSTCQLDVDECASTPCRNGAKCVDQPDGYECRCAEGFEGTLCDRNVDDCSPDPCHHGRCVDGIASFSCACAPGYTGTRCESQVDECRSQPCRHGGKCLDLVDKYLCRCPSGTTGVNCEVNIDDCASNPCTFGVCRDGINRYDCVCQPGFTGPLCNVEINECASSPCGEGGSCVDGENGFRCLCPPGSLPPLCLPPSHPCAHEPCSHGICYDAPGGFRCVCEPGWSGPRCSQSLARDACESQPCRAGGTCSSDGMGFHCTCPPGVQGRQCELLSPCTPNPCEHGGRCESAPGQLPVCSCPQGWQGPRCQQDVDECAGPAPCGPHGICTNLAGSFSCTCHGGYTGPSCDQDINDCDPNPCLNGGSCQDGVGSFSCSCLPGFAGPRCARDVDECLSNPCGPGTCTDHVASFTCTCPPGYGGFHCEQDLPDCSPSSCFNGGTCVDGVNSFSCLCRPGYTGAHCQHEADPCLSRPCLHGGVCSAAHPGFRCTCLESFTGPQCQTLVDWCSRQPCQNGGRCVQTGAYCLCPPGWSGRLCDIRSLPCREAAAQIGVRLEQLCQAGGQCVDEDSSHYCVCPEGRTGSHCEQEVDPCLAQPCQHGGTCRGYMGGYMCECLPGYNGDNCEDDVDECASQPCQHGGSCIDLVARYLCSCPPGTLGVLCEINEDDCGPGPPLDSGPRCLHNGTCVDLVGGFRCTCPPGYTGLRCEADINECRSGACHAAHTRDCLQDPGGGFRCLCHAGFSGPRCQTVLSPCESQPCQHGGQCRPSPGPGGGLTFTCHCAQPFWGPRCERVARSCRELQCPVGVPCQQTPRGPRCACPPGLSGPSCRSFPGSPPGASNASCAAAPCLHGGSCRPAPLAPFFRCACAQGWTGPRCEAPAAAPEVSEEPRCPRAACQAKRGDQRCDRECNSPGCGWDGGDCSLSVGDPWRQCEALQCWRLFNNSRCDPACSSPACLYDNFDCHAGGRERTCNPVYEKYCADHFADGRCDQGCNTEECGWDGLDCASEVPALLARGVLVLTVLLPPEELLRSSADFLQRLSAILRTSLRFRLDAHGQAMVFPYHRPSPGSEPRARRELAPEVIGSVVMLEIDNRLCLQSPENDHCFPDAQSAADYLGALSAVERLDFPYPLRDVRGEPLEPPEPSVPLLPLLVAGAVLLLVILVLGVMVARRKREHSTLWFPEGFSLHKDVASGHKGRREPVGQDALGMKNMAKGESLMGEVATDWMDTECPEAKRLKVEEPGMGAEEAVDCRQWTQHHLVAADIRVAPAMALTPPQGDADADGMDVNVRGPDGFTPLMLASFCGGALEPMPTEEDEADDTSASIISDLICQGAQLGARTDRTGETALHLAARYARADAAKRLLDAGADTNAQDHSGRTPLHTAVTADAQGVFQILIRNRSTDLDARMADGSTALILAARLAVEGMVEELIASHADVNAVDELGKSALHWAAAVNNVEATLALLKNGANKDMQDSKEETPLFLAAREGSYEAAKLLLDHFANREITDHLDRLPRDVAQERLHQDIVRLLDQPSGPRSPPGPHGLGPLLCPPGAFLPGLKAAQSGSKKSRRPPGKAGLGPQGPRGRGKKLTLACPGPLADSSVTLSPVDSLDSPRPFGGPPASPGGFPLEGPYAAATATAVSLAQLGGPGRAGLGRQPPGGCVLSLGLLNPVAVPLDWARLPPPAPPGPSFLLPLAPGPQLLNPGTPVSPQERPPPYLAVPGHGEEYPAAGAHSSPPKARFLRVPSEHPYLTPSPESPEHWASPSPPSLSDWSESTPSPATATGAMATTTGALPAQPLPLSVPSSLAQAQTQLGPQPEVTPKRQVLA

[20] = small-molecule microarray binders of probe aEGFR, primary screen, biochemical, biotinylated probe, 635/667 nm fluorescence (AID 1097); conditions: higher = more signal;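 note: probe is a biotinylated anti-EGFR antibody binding compounds printed on slides; score combines fluorescence near 667 nm and signal to noise of each spot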

| SMILES | composite z-score [1] | composite z-score [2] | composite z-score [3] | composite z-score [4] | composite z-score [5] | composite z-score [6] | composite z-score [7] | z-score [8] | composite z-score [9] | composite z-score [10] | composite z-score [11] | z-score [12] | z-score [13] | z-score [14] | composite z-score [15] | z-score [16] | composite z-score [17] | composite z-score [18] | composite z-score [19] | composite z-score [20] |
| --- | --- | --- | --- | --- | --- | --- | --- | --- | --- | --- | --- | --- | --- | --- | --- | --- | --- | --- | --- | --- |
| CCN1C(=O)[C@H]2[C@@H]3C(=CC[C@H]2C1=O)C(=O)[C@H]1O[C@H]1[C@H]3O | -0.538 | -0.0147 | -0.0996 | 0.465 | 0.613 | 0.0141 | 0.73 | -2.63 (inactive) | 0.167 | -0.0346 | 0.833 | 0.367 (inactive) | -0.3 (inactive) | 0.247 (inactive) | -0.176 | -0.763 (inactive) | -0.138 | 0.609 | 0.732 | 0.0107 |
| C=CCOCC1CN2[C@@H](CC[C@@H](C)[C@@H]2c2ccc(Br)cc2)C(=O)O1 (stereo not given in full) | -0.155 | 0.0527 | -0.16 | -0.204 | -0.619 | -0.391 | -0.479 | -0.0613 (inactive) | -0.546 | -0.0994 | -0.149 | -0.349 (inactive) | -0.592 (inactive) | 0.338 (inactive) | -0.581 | 0.415 (inactive) | -0.296 | 0.167 | -0.405 | -0.0953 |
| CON(C)C(=O)c1nnc2c(n1)[nH]c1ccccc12 | -0.262 | 0.668 | -0.165 | 0.494 | 0.448 | 0.0309 | 0.823 | 168 (active) | -0.128 | -0.323 | 0.194 | -0.545 (inactive) | 0.577 (inactive) | -0.298 (inactive) | 0.3 | 0.816 (inactive) | -0.0931 | 0.586 | 0.483 | -0.121 |
| CC(C)=CCCC(C)=CCON=C1[C@H]2CCn3c(=O)n(-c4ccccc4)c(=O)n3[C@H]2[C@H](O)[C@@H]2O[C@H]12 | -0.279 | 0.207 | 0.0243 | 0.0859 | 0.934 | 0.634 | 0.994 | -1.52 (inactive) | 0.516 | -0.0645 | 1.56 | -0.504 (inactive) | -5.66 (inactive) | -0.784 (inactive) | 2.36 | -1.1 (inactive) | 0.207 | 0.59 | 1.07 | -0.0211 |
| CO[C@H]1COC(=O)CCC[C@H](C)[C@@H](OC)COC(=O)CC=C[C@@H]1C | -0.673 | 0.929 | -0.122 | 0.227 | 0.0458 | -0.21 | -0.179 | -0.0314 (inactive) | -0.106 | -0.0237 | 0.411 | 0.0303 (inactive) | 0.197 (inactive) | -1.08 (inactive) | -0.355 | 0.556 (inactive) | -0.0448 | 0.409 | 0.0682 | -0.0405 |
| O=C(NN=C1C[C@@H](O)[C@@H](O)[C@@H]2[C@@H]3C(=O)N(c4ccc(F)cc4F)C(=O)[C@@H]3CC[C@H]12)OCc1ccccc1 | 0.0775 | 1.04 | -0.152 | -0.0134 | 0.194 | 1.47 | -0.0123 | -0.823 (inactive) | 0.991 | 0.0854 | 0.695 | -0.0025 (inactive) | -2.08 (inactive) | -1.69 (inactive) | 1.88 | 0.782 (inactive) | -0.0309 | 0.128 | 0.827 | 0.0443 |
| CC(CCN1CCc2nc(-c3ccccc3)c(-c3ccccc3)cc2C1)=NOC(C)CN1CCCc2nc(C)c(C)cc21 (stereo not given) | -0.0304 | 1.12 | 0.0762 | 0.681 | 1.4 | 0.72 | 1.08 | 1.1 (inactive) | 0.676 | 0.316 | 1.56 | -1.4 (inactive) | -12.6 (active) | -3.45 (inactive) | 2.22 | 0.419 (inactive) | 0.0704 | 0.582 | 1.09 | 0.0709 |
| COc1ccc(COC(=O)NN=C2C[C@@H](O)[C@@H](O)[C@@H]3[C@@H]4C(=O)N(C[C@@H]5CCCO5)C(=O)[C@@H]4CC[C@H]23)cc1 | 0.467 | 0.326 | -0.076 | -0.302 | -0.467 | -0.234 | -0.563 | -0.249 (inactive) | 0.162 | 0.0106 | -0.478 | -0.0944 (inactive) | 0.247 (inactive) | -0.0457 (inactive) | 0.43 | -0.5 (inactive) | 0.258 | -0.809 | -0.398 | -0.211 |
| CC1(C)O[C@H]2OC([C@H](O)CON3C(=O)c4ccccc4C3=O)[C@H](O)[C@H]2O1 (stereo not given in full) | -0.437 | -0.0068 | -0.175 | 0.0685 | 0.335 | 0.166 | 0.0939 | 0.516 (inactive) | 0.169 | -0.374 | 0.318 | -0.702 (inactive) | -0.344 (inactive) | -0.425 (inactive) | -0.061 | 0.742 (inactive) | -0.0561 | 0.441 | 0.419 | 0.0434 |
| CCOC(=O)CCN1C(=O)[C@H]2[C@H]3[C@H](O)[C@H](O)CC(=O)[C@@H]3CC[C@H]2C1=O | -0.577 | 0.125 | -0.16 | 0.832 | 0.916 | 0.102 | 0.482 | -0.407 (inactive) | 0.658 | -0.27 | 0.58 | -0.0366 (inactive) | -0.267 (inactive) | -0.0766 (inactive) | 0.846 | -0.353 (inactive) | -0.198 | 0.589 | 0.738 | 0.0004 |
